Data as given in PubChem BioAssay AID488890 (Southern Research Specialized Biocontainment Screening …, 2010).
Among all 320,000 compounds or so, about 1,300 (0.41%) were called active. Roughly 3% stayed inconclusive and do not appear here. The rule behind the calls is not given here. Only a sample is shown. Results with a measured potency or affinity are listed apart.

assay: growth inhibition of non-replicating M. tuberculosis (AID 488890); conditions: Mycobacterium tuberculosis non-replicating, at 25 µM, stronger effect = higher value;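 note: plate controls were DMSO cells for no effect and high antibiotic wells for full effect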

| SMILES | inhibition [%] |
| --- | --- |
| CCOc1cc(C(=O)NCc2ccc(-c3nc4ccccc4o3)cc2)cc(OCC)c1OCC | 5.09 |
| O=C(Cc1ccc(Cl)cc1)N/N=C/c1ccccc1 | 16.8 |
| Cc1ccc(/C=N\Nc2cn[nH]c(=O)c2Cl)cc1 | -3.74 |
| CCc1ccccc1Nc1nc2ccccc2n1C | 43.6 |
| CC(C)CNS(=O)(=O)c1ccc(S(=O)(=O)N2CCN(CCC#N)CC2)cc1 | 6.46 |
| O=C(N/N=C/c1ccc2c(c1)OCO2)c1ccc2c(c1)OCO2 | 23.3 |
| CCOc1cc(/C=N/NC(=O)c2ccc3c(c2)OCCO3)cc(Br)c1O | 11.1 |
| COc1cccc(/C=N/NC(=O)CNC(=O)c2ccc3c(c2)OCCO3)c1O | -7.52 |
| COc1cccc(/C=N/NC(=O)N/N=C/c2cccc(OC)c2O)c1O | -1.08 |
| COc1cc(/C=N/NC(=O)c2ccoc2C)cc(OC)c1O | -10 |
| O=C(N/N=C/c1ccccc1)c1ccc2c(c1)OCO2 | 51.5 |
| CCN(CC(=O)Nc1sc2c(c1C#N)CCC(C)C2)Cc1nc2ccccc2c(=O)[nH]1 (stereo not given) | 5.89 |
| NC(=O)C1CCCN1 (stereo not given) | 3.98 |
| CC1(C)CC(=O)c2cnc(NCC3CCCO3)nc2C1 (stereo not given) | -8.53 |
| COC(=O)CSc1nnc2c3c4c(sc3nc(-n3nc(C)cc3C)n12)COC(C)(C)C4 | 0.76 |
| O=C1c2ccccc2C(=O)N1CCC#Cc1ccc2cc(CCCO)oc(=O)c2c1 | 12.8 |
| CCc1ccc(OCc2ccc(C(=O)NCc3ccccn3)o2)cc1 | 64.5 |
| CCOc1ccc(OCc2ccc(C(=O)O)o2)cc1 | 18.9 |
| O=C(c1ccc(COc2ccccc2Cl)o1)N1CCCC1 | -8.31 |
| O=C(Nc1ccccn1)c1ccc(COc2ccccc2Cl)o1 | 72.4 |
| N/C(=N\N=C\c1cccs1)SC1CC(=O)N(c2ccc(Br)cc2)C1=O (stereo not given) | 7.06 |
| Cc1cc(C(=O)N/N=C/c2c[nH]c3ccccc23)c(C)o1 | 4.64 |
| Cc1cccc(C)c1NC(=O)Cc1cccs1 | 3.18 |

| SMILES | inhibition [%] |
| --- | --- |
| Cc1cc(C)c2nc(SC3CCOC3=O)cc(C)c2c1 (stereo not given) | 0.02 |
| CC12CCC(C/C1=N\OC(=O)c1c(F)cccc1F)C2(C)C (stereo not given) | -9.61 |
| CC(=O)Nc1ccc(Oc2nc(C(F)(F)F)nc3ccccc23)cc1 | 1.04 |
| COCC1CCCCN1Cc1cn(-c2ccccc2)nc1-c1ccc2c(c1)OCO2 (stereo not given) | 0.23 |
| CSc1ccccc1NC(=O)c1ccc(N2CCCC2=O)cc1 | 7.7 |
| C=CCN=C1NN=C(c2cc(C)n(CC=C)c2C)CS1 | -5.39 |
| C=CCn1c(C)cc(C2=NNC(=NC(C)(C)C)SC2)c1C | 27 |
| CC(=O)Nc1ccc(S(=O)(=O)Nc2nccc(C)n2)cc1 | 20.2 |
| CN(C)NC(=O)c1ccc([N+](=O)[O-])s1 | 11.4 |
| Cc1ccnc(NS(=O)(=O)c2ccc(NC(=O)c3ccc(Cl)cc3[N+](=O)[O-])cc2)n1 | -0.5 |
| O=C(Nc1ccccc1F)c1cc(C(=O)Nc2ccccc2F)cc([N+](=O)[O-])c1 | 5.63 |
| Cc1cccc(C)c1NC(=O)c1ccc([N+](=O)[O-])s1 | 67 |
| Cc1cccc(NC(=O)c2cc3cc([N+](=O)[O-])ccc3s2)n1 | 16.8 |
| O=c1[nH]c2c(c(=O)n1C1CCCCC1)CCC2 | -6.62 |
| COC(=O)c1cccc(CSc2nnc(-c3ccco3)n2-c2ccccc2)c1 | 24 |
| C=CCC(C=C)S(=O)(=O)c1ccc(C)cc1 (stereo not given) | -2.81 |
| CCCCCC1CC(/C(C)=N/NC(N)=O)OC1=O (stereo not given) | 9.08 |
| Cc1noc(C)c1COC(=O)c1ccc(-c2nc3ccccc3s2)s1 | 9.44 |
| O=C(c1ccc(-c2nc3ccccc3s2)s1)N1CCOCC1 | -4.2 |
| COCCNC(=O)COC(=O)CSCc1nc2ccccc2s1 | -4.84 |
| COCCNC(=O)c1nc2ccccc2s1 | 52.5 |
| CCN1CCN(C(=O)c2ccc(-c3nc4ccccc4s3)s2)CC1 | -3.89 |
| CCNC(=O)COC(=O)c1cc(C)nc2ccccc12 | -1.86 |

| SMILES | inhibition [%] |
| --- | --- |
| O=S(=O)(Nc1ccc2cn[nH]c2c1)c1ccc(C(F)(F)F)cc1 | 21.1 |
| Cc1occc1C(=O)N/N=C/c1cccnc1 | -3.52 |
| Cc1ccc(S(=O)(=O)NCc2ccccc2)cc1C(=O)NCCc1ccc(S(N)(=O)=O)cc1 | -1.65 |
| CSc1ncc(CN2CCN(C3CCCC3)C(CCO)C2)cn1 (stereo not given) | 6.95 |
| Cc1cc2oc(=O)cc(CN(C)Cc3cccc(F)c3)c2cc1C | 12.8 |
| Cc1ccc(/C=C/C(=O)O)cc1S(=O)(=O)NCCCO | -0.14 |
| CCOc1cc(/C=N/NC(=O)Cn2nc([N+](=O)[O-])cc2C)cc(Br)c1OCc1ccccc1C | -2.93 |
| Cc1cc(C)nc(NN2C(=O)C=CC2=O)n1 | -13.2 |
| C=CCC1(CC=C)CCCN1C(=O)CC1C(=O)NCCN1Cc1cccc(OC)c1OC (stereo not given) | -15.7 |
| COC(=O)c1ccc(NC(=O)c2cccc(NC(=O)c3ccccc3)c2)cc1 | 32 |
| CC1(C)CC2CC(C)(CN2C(=O)COC(=O)c2cccnc2Cl)C1 (stereo not given) | 14.2 |
| O=C(Nc1c2c(nn1-c1ccc(F)cc1)CS(=O)(=O)C2)C1CCCC1 | -10.4 |
| Cc1n[nH]c(C)c1CCCCOc1ccccc1 | 78.1 |
| COc1ccc(OCCCc2c(C)n[nH]c2C)cc1 | -13.9 |
| COc1ccc(OCCCCc2c(C)n[nH]c2C)cc1 | 78.2 |
| COc1cccc(OCCc2c(C)n[nH]c2C)c1 | 30.4 |
| Cc1ccc2c(c1)N(C(=O)CCC(=O)Nc1ccccc1Br)CC(C)O2 (stereo not given) | -2.28 |
| CCOC(=O)N1CCN(C(=O)C2c3cc(OC)c(OC)cc3C(=O)N3CCc4ccccc4C23)CC1 (stereo not given) | -11.4 |
| CC(=O)C1=C(C)Nc2ncnn2C1c1ccc(O)cc1 (stereo not given) | -8.89 |
| O=C(COC(=O)/C=C/c1ccc(F)cc1)Nc1cccc(S(=O)(=O)N2CCCC2)c1 | 17.9 |
| CC(=O)Nc1ccc(S(=O)(=O)n2cnc(C)c2)cc1 | -2.83 |
| Cc1ccc2nnc(Cl)n2n1 | -5.68 |
| FC(F)(Cl)c1nnc2ccc(Sc3ccccn3)nn12 | -6.69 |

| SMILES | inhibition [%] |
| --- | --- |
| FC(F)(F)c1nnc2ccc(N3CCCCC3)nn12 | -3.88 |
| Clc1ccc2nncn2n1 | 1.77 |
| FC(F)(F)c1nnc2ccc(N3CCCCCC3)nn12 | 8.69 |
| FC(F)(F)c1nnc2ccc(N3CCCC3)nn12 | 1.54 |
| Cc1cc(C)c2nc(NNC(=O)c3ccc(S(=O)(=O)N4CCCC(C)C4)cc3)sc2c1 (stereo not given) | -16.4 |
| COc1ccccc1NC(=O)c1ccc(CSc2ccccc2)o1 | 68.3 |
| O=C(Nc1ccc(F)cc1)c1ccc(CSc2ccccc2)o1 | 77.5 |
| CN1CCN(c2nc3c(c(=O)[nH]c(=O)n3C)n2Cc2ccccc2F)CC1 | -2.87 |
| Cc1ccc2c(c1)/C(=N/OS(=O)(=O)c1ccccc1)CCS2 | 1.31 |
| CC1=C/C(=N\OC(=O)/C=C/c2ccccc2)C(C)=CC1=O | 54.5 |
| Cc1ccc(S(=O)(=O)ON=C2CCN(S(=O)(=O)c3ccccc3)CC2)cc1 | -9.7 |
| COc1ccc(S(=O)(=O)/N=C2/C=CC(=O)C(C)=C2C)cc1 | 24.9 |
| CC(Cc1cccnc1)NC(=O)c1cc(COc2ccc(F)cc2Cl)on1 (stereo not given) | 15.8 |
| CCN(CC)c1ccc(S(=O)(=O)N2CCOCC2)cc1NC(=O)CNCc1ccccc1 | -9.09 |
| Nc1nonc1C(=O)NCCN=Cc1ccccc1O | -0.48 |
| COc1cccc(C=NCCNC(=O)c2nonc2N)c1O | -21.9 |
| COc1ccccc1C1C(C(=O)c2ccco2)=C(O)C(=O)N1c1cc(C)on1 (stereo not given) | 16.5 |
| CN1C(=O)Cn2c1nc1ccccc12 | -4.7 |
| COc1cc(/C=N/NC(=O)CCC(=O)Nc2ccc(C)cc2)ccc1O | 2.61 |
| C=CCn1c(CCNC(=O)c2cccs2)nnc1SCC(=O)Nc1cccc(Cl)c1C | 40.6 |
| Cc1ccc(C)c(NC(=O)CN(C)C(=O)CN2C(=O)NC3(CCc4ccccc43)C2=O)c1 (stereo not given) | 18.4 |
| Cc1ccc2cccc(NS(=O)(=O)c3ccccc3)c2n1 | 64.3 |
| Cc1cc(C)n(-c2cccc3cccnc23)n1 | -3.86 |

| SMILES | inhibition [%] |
| --- | --- |
| CCOC(=O)N1CCC(NC(=O)C2CCN(C(=O)c3cc4oc(C)cc4n3Cc3c(F)cccc3Cl)CC2)CC1 | 5.49 |
| CCc1nc2nc(C)c(NS(=O)(=O)c3cccs3)c(=O)n2[nH]1 | -14.6 |
| COCc1nnc(NC(=O)c2sc3ccccc3c2Cl)s1 | 37.3 |
| Cc1cnc(NC(=O)c2sc3ccccc3c2Cl)s1 | -6.31 |
| NC(=O)COC(=O)CNC(=O)c1sc2ccccc2c1Cl | 8.7 |
| NC(=O)NC(=O)COC(=O)c1sc2ccccc2c1Cl | 1.75 |
| CN(C(=O)COC(=O)c1n[nH]c(=O)c2ccccc12)c1ccccc1 | -7.8 |
| Cc1cc(F)ccc1NC(=O)C1CCCO1 (stereo not given) | -3.85 |
| COc1ccc(NC(=O)NNC(=O)c2ccc3ccccc3c2)cc1OC | -2.52 |
| COc1ccc(/C=N\Nc2ccc([N+](=O)[O-])cc2[N+](=O)[O-])c(C(=O)O)c1OC | 39.2 |
| Nc1c(N(CCC2=CCCCC2)C(=O)c2ccc([N+](=O)[O-])o2)c(=O)[nH]c(=O)n1Cc1ccccc1 | 38.8 |
| N#CC/C(N)=N/NC(=O)CCCNc1ncc(C(F)(F)F)cc1Cl | 0.45 |
| CCOc1ccc(Br)cc1/C(C)=N\NC1=NCCN1 | 38 |
| COc1ccc(Br)cc1/C(C)=N/NC1=NCCN1 | 21.5 |
| O=C1Nc2c(c(=O)[nH]c(=O)n2-c2ccc(F)cc2)C1(NS(=O)(=O)c1ccccc1)C(F)(F)F (stereo not given) | -0.54 |
| CCn1c(=O)c(C(=O)Nc2ccccn2)c(O)c2ccccc21 | 27.7 |
| CCn1c(=O)c(C(=O)Nc2ncccc2O)c(O)c2ccccc21 | 23.7 |
| CCCn1c(=O)c(C(=O)Nc2ncccc2O)c(O)c2ccccc21 | 66.8 |
| CCCCCCn1c(=O)c(C(=O)Nc2ncccc2O)c(O)c2ccccc21 | 67.8 |
| C/C(CC(=O)Nc1ccc(Cl)cc1Cl)=N\NC(=O)C(=O)NCCO | 24.8 |
| CCN(CC)C(=O)CSc1ccc(C(F)(F)F)cc1[N+](=O)[O-] | -2.61 |
| CCOc1ccc(/C=N/NC(=S)NC2CC3CC2C2C=CCC32)cc1 (stereo not given) | -7.06 |
| O=C(CNC(=O)c1[nH]cnc1C(=O)NC(c1ccccc1)c1ccccc1)OCc1ccccc1 | 44.5 |
